# High-throughput results (PubChem)
# Hits are enriched below; roughly 5.9% of the tested compounds scored in any of these assays.
# TrxR1 substrate – qHTS Assay for Substrates of Mammalian Selenoprotein Thioredoxin Reductase 1 (TrxR1): qHTS. Thioredoxin reductase 1, cytoplasmic (Rattus norvegicus), O89049. purified TrxR1 substrate turnover, NADPH consumption readout. Potency, µM (titrated, usually from 114 µM), without a hit: at the top dose activity change, negative = substrate turnover. 0.01% of 390,000 active. AID 588456, 2011; further: potency means the concentration at half of the fitted maximal effect; nearly all actives have a fitted effect of over 50% in size
#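 Rat TrxR1, dispensed at 90 nM, was prereduced with 400 uM NADPH (final) for 5 min at ~22 deg C, then incubated with compound 15 min before 400 uM selenite. A first-read NADPH fluorescence drop versus no-compound background flagged substrates.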
# FBPA coupling cs – qHTS Assay for Inhibitors of Fructose-1,6-bisphosphate Aldolase from Giardia Lamblia: Coupling assay counterscreen | activity change, negative = inhibition, % at 58.2 µM, hits read low | coupling enzyme system counterscreen, AmpLite Red fluorescence | 0.67% of 290,000 active; in the data active means activity change below about -30%
#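 Counterscreen lacking aldolase: glyceraldehyde-3-phosphate coupling-enzyme reagent preincubated 10 min at RT with compound (at 57.5 uM final), then substrate/coupling system with AmpLite Red added; fluorescence read at 525/598 nm after 20 min RT.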
# GALK inh – qHTS Assay for Inhibitors of Human Galactokinase (GALK) | 0.007% of 270,000 active | Purified GALK, Kinase-Glo residual ATP luminescence | Potency, µM (highest dose often 57.5 µM), inactives show top-dose activity change, negative = inhibition, most hits filed as inhibitors | P51570; further: potency means the concentration at half of the fitted maximal effect
#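 Compounds were pin-transferred into ATP buffer (35 uM final), then GALK plus galactose (5 nM, 100 uM final) was added. After 1 h at room temperature, Kinase-Glo Plus was added and luminescence read after 10 min.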
# RORg inh – qHTS for inhibitors of ROR gamma transcriptional activity. Drosophila S2 Gal4-RORgamma UAS-luciferase reporter, 20 h. 5.4% of 310,000 active. Potency, µM (top dose mostly 53.6 µM), for the others: at the highest dose activity change, negative = inhibition, most hits filed as inhibitors. AID 2551, 2010; further: potency means the concentration at half of the fitted maximal effect; nearly all actives have a fitted effect of over 60% in size
# Target sequence (P51450 whole entry, looked up, the tested form may be a part): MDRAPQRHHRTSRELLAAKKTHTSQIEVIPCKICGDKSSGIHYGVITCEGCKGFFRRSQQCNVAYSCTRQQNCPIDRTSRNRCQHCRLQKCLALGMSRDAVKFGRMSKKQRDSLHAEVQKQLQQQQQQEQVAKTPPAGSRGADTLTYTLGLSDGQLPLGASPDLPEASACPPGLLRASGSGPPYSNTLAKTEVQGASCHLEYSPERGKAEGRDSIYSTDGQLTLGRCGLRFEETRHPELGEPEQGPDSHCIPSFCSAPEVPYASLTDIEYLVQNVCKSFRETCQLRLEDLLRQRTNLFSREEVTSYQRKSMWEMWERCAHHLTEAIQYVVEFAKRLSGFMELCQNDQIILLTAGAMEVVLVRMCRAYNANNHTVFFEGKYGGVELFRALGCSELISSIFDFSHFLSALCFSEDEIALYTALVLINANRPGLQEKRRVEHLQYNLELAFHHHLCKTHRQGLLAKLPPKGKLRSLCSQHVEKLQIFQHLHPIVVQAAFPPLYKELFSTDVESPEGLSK
#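 Read-out: Photinus luciferase luminescence; inhibitors lower reporter signal. Insect Schneider cells with Gal4-ROR gamma fusion under metallothionein promoter, UAS reporter; 700 uM final copper sulfate induction, 20 hr, ambient temperature.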
# TrxR1 inh – qHTS Assay for Inhibitors of Mammalian Selenoprotein Thioredoxin Reductase 1 (TrxR1): qHTS | Potency, µM (titrated, usually from 114 µM), for inactives: at the highest dose activity change, negative = inhibition, usual class: inhibitors | 1% of 390,000 active | AID 588453, 2011 | recombinant rTrxR1, NADPH fluorescence consumption, selenite substrate; further: potency means the concentration at half of the fitted maximal effect; nearly all actives have a fitted effect of over 65% in size
#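 Rat TrxR1 (90 nM in the dispensed reagent) was pre-reduced with 400 uM NADPH for 5 min at room temperature, then incubated with compound for 15 min. After 400 uM selenite was added, NADPH fluorescence (Ex 340/Em 450 nm) was followed for 8 min.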
# VP16 counter – VP16 counterscreen qHTS for inhibitors of ROR gamma transcriptional activity; 3.5% of 310,000 active; Potency, µM (series often up to 53.6 µM), without a hit: at the top dose activity, negative = inhibition, most hits filed as inhibitors; Drosophila S2 Gal4-VP16 UAS-luciferase, luminescence, 20 h;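 further: Gal4-VP16 expression switched on by copper sulfate through the metallothionein promoter; potency means the concentration at half of the fitted maximal effect; nearly all actives have a fitted effect of over 50% in size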
# * = called active by the depositor; i = inactive; ? = inconclusive; . = no result shown; ! = a repeat was not active; [ ] = another dose, or the depositor's remark. Unless noted, the call rests on the fitted dose curve; in most records, active means well fitted curve in the direction sought with a large enough effect; inconclusive means small, poorly fitted or top-dose-only effect, or another doubt; inactive means no such curve, though single readings can be large; an effect the other way counts as inactive or inconclusive. On the % scale 0 is the no-effect control and ±100 the full control effect.
SMILES,TrxR1 substrate,FBPA coupling cs,GALK inh,RORg inh,TrxR1 inh,VP16 counter
Cc1ccc(-n2cc(CNC(C)Cc3cnccn3)c(-c3cccc(C)c3)n2)cc1 (configuration not stated),-3%[57.1 µM],1,0%,-7%,10%[57.1 µM],-7%
Clc1ccc(C(c2ccc(Cl)cc2)n2cc[n+](CC(OCc3ccc(Cl)cc3Cl)c3ccc(Cl)cc3Cl)c2)cc1 (configuration not stated),-4%[57.1 µM],0,.,?,?,11µM*
Cc1cc(C)cc(N2C(=O)NC(=O)/C(=C/c3cccn3-c3ccc(Cl)cc3)C2=O)c1,3%,-4,-8%,32µM*,-6%,11µM*
CSc1ncc(/C=C2/C(=O)NC(=O)N(C3CCCCC3)C2=O)cn1,7%[57.1 µM],9,0%,0%,11µM*,-9%
COC(=O)C1=CO[C@H](C)[C@H]2CN3CC[C@@]4(C(=O)Nc5ccccc54)[C@@H]3C[C@H]12,4%,.,.,.,10%,.
CN1C(=O)/C(=C/c2ccc(Cl)s2)C(=O)NC1=S,5%,-1,-2%,11µM*,8.9µM*,13µM*
Cc1ccc(OCC(=O)N2CCN(CCc3ccncc3)CC2)cc1C,2%,.,.,.,79µM*,.
CC(C)CCNC(=O)c1c(N)n(Cc2ccc3c(c2)OCO3)c2nc3ccccc3nc12,84%,-33*,2%,-2%,48%,-2%
O=C(c1ccc2c(c1)OCO2)C1CCCN(Cc2ccccn2)C1 (configuration not stated),6%,1,1%,3.2µM*,9%,?
Nc1c(C(=O)NCC2CCCO2)c2nc3ccccc3nc2n1Cc1ccco1 (configuration not stated),163%,-1,4%,1%,-12%,?
C=C1C(=O)OC2CC(C)C3C=CC(=O)C3(C)C(O)C12 (configuration not stated),-3%[57.1 µM],.,.,.,-54%[57.1 µM],.
O=c1[nH]c(=O)n(-c2ccc(Cl)cc2)c(O)c1C=Nc1ccc(S(=O)(=O)Nc2nccs2)cc1,-20%,8,0%,3%,-22%,-15%
OC(CN1CCCCC1)c1c[nH]c2ccccc12 (configuration not stated),5%,1,0%,0%,26%,-2%
COc1ccc(C(=O)Oc2cccc3cccnc23)cc1S(=O)(=O)N1CCOCC1,1%,-5,-1%,2.5µM*,11%,4.5µM*
NC1(C(=O)O)CCCc2ccc(N(CCCl)CCCl)cc21 (configuration not stated),11%[57.1 µM],.,.,.,-54%[57.1 µM],.
O=C(Nc1ccc(Br)cc1C(=O)O)c1ccc2c(c1)C(=O)N(Cc1ccccc1)C2=O,7%[57.1 µM],.,-8%,10µM*,16%[57.1 µM],?
CN1CSC(=S)N(C)C1,-7%,1,4%,10µM*,-18%,11µM*
CCCN1CCc2cccc3c2[C@H]1Cc1ccc(O)c(O)c1-3,?,.,.,.,24µM*,.
Cc1cccc(-n2c(C)n[nH]c2=S)c1C,-11%,0,-2%,16µM*,-21%,?
CC(C)(C)n1cccc1/C=C1\C(=O)NC(=O)N(c2ccccc2)C1=O,-7%,2,1%,-21%,-22%,-3%
O=C(/C=C/c1ccc(Br)cc1)NC(=S)N1C[C@H]2C[C@H](C1)c1cccc(=O)n1C2,5%,-2,.,18µM*,-8%,-9%
O=C(O)CP(=O)(O)c1ccc(Cl)cc1,3%,4,1%,-25%,22%[57.1 µM],-1%
Cc1c(C(=O)Nc2ccccc2)c2cc(O)ccc2n1Cc1ccccc1,-9%,-2,-3%,?,14%[57.1 µM],?
Oc1c(C(Nc2cccnc2)c2ccccc2F)ccc2cccnc12 (configuration not stated),1%,.,.,.,1.4µM*,.
Cc1cc(/C=C2\C(=O)NC(=O)N(c3ccc(Cl)cc3)C2=O)c(C)n1-c1sc2c(c1C#N)CCCC2,-5%,3,-6%,4%,50µM*,6%
SMILES,TrxR1 substrate,FBPA coupling cs,GALK inh,RORg inh,TrxR1 inh,VP16 counter
CC(C)(C)c1ccc(O)c(N=Cc2c(O)ccc3ccccc23)c1,-11%,-6,-1%,13µM*,1%,11µM*
O=C(c1cc2cc(F)ccc2[nH]1)N1CCC2(CC1)OCCO2,0%,.,-10%,16%,14%,-2%
Cc1nonc1OCCNCCNc1ccc([N+](=O)[O-])c2cccnc12,-10%,-13,1%,1.8µM*,-5%,5µM*
Cc1ccc(N2C(=O)NC(=O)/C(=C\C=C\c3ccco3)C2=O)cc1,-9%,2,-6%,?,?,5.6µM*
COc1ccc(-c2nn(CCC#N)cc2C(=O)Nc2ccc(C(C)=O)cc2)cc1[N+](=O)[O-],-8%,-1,-3%,13%,-1%,-1%
C=C(C)C(=O)OCC1CO1 (configuration not stated),.,.,.,14%,.,-11%
O[N+]1=CC=CCC1=S.On1ccccc1=S.[Zn],.,-42*,.,0.32µM*,.,0.5µM*
Cc1ccc(C(C)C)c(OCC(=O)N2CCN(CCc3ccncc3)CC2)c1,7%,.,.,.,?,.
CCCCn1c(=O)c(C(=O)NCc2ccncc2)c(O)c2ccccc21,0%,-5,3%,?,-11%,?
N#CC(C#N)=Cc1ccc(C=C(C#N)C#N)cc1,-5%,-23,.,?,7.9µM*,?
Cc1ccc(Cn2cccc(C(=O)Nc3cc(C)on3)c2=O)cc1,-4%[57.1 µM],.,.,.,7%[57.1 µM],.
CCOc1cc(C2C(C#N)=C(N)Oc3c2c(=O)oc2ccccc32)ccc1OC(=O)c1cccs1 (configuration not stated),-4%,2,1%,-6%,-13%,-20%
Cn1c(O)c(C2=NNC(c3ccc(Cl)cc3)C2)c(=O)n(C)c1=O (configuration not stated),6%[57.1 µM],-3,0%,7.1µM*,19%[57.1 µM],5µM*
CN1CCN(Cc2ccccc2Sc2ccccc2)CC1,0%,-8,1%,-6%,5%,-2%
COc1cccc(C(=O)C2CCCN(Cc3ccccn3)C2)c1 (configuration not stated),2%[57.1 µM],4,2%,3.5µM*,14%[57.1 µM],?
CCCCCCCCCOc1ccc2[nH]cc(CCN)c2c1,.,-1,-1%,3.2µM*,.,?
